In the library only some 6.1% were active in any assay of this set; here they are far more common.
D3 antag – qHTS of D3 Dopamine Receptor Antagonist: qHTS; D(3) dopamine receptor (Homo sapiens), P35462; D3R cells, DiscoveRx beta-arrestin luminescence, antagonist mode; hits give low values; max response, negative = inhibition, %; 2.5% of 360,000 active; in the data active = max response below about -50%; inconclusive = no clear call, values can overlap the other calls; note: % is set by controls: 0 for no effect and ±100 for the full control effect
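Cells plated overnight at 1500 cells/well, then exposed to library compounds with dopamine controls for 90 minutes at 37 degrees C. DiscoveRx reagent added for 30–60 minutes at room temperature; luminescence read, quantitative HTS format.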
DRD3 agonist – qHTS of D3 Dopamine Receptor Agonist: qHTS; D(3) dopamine receptor (Homo sapiens), P35462; D3R DiscoveRx beta-arrestin cells, luminescence, 90 min; max activation, %; 0.58% of 410,000 active; AID 652048, 2013; in the data active = max activation above about 30%; note: 0% is about no effect
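Cells at 1500/well, incubated overnight, then treated with pinned compounds (dopamine as control) for 90 min at 37 degrees C. DiscoveRx reagent added for 30 - 60 minutes at room temperature; luminescence read.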
D1 antagonist – Antagonist of Human D 1 Dopamine Receptor: qHTS. D(1A) dopamine receptor (Homo sapiens), P21728. HEK293 TREx D1 cells, calcium flux, dopamine EC80; hits give low values. activity change, negative = inhibition, % at 10 µM. 3.2% of 360,000 active. AID 504652, 2011; in the data active = activity change below about -30%; note: % is set by controls: 0 for no effect and ±100 for the full control effect
Target sequence (P21728 whole entry, looked up): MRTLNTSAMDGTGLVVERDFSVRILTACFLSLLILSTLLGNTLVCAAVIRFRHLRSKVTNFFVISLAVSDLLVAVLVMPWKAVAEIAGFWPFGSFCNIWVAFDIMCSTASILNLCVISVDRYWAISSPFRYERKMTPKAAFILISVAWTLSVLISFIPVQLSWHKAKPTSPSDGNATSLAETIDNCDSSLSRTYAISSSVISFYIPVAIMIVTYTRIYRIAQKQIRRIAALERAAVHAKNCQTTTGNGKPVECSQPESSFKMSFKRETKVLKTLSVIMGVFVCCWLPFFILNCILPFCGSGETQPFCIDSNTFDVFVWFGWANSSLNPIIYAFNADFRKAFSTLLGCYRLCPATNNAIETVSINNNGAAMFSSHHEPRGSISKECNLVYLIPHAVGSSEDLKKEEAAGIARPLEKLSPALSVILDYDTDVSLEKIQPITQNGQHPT
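Calcium flux readout: force-coupled, inducible Hek293 Trex D1 line, cells induced overnight at 30 C with tetracycline, dye-loaded 30–90 min at RT. Antagonism scored against EC80 dopamine challenge given 180 s after compound.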
D1 PAM – Potentiators of Human D1 Dopamine Receptor: qHTS | D(1A) dopamine receptor (Homo sapiens), P21728 | HEK293 TREx D1 cells, calcium flux, dopamine EC20 potentiation | potentiation, % at 10 µM | 0.036% of 360,000 active; in the data active = potentiation above about 30%; note: 0% is about no effect
D1 ag – Allosteric Agonists of the Human D1 Dopamine Receptor: qHTS; 1% of 360,000 active; activation, % at 2 µM; HEK293 T-REx D1 cells, calcium flux, agonist mode; D(1A) dopamine receptor (Homo sapiens), P21728; in the data active = activation above about 30%; note: 0% is about no effect
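Agonism was scored from calcium flux recorded over 180 s (1 read/s) after pintool compound addition, following a 10-cycle baseline. Cells were inducible force-coupled HEK293 TREx D1, plated overnight at 30 C and loaded with no-wash calcium dye.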
Numbers without * were called inactive; u = inconclusive; x = no result shown.

SMILES	D3 antag	DRD3 agonist	D1 antagonist	D1 PAM	D1 ag
Cc1c(NC(=O)c2ccc(OC(C)C)cc2)cccc1-c1nc2ncccc2o1	x	6	-23	-2	3
COc1ccc(CNC(=O)C(=O)NCC2OCCN2S(=O)(=O)c2ccc(F)cc2)cc1 (centres undefined)	-8	-8	0	-7	1
O=C(c1ccc(Cl)cc1)N1CCCC(C(=O)N2CCCCC2)C1 (centres undefined)	8	-9	16	-4	2
N#CC1(NC(=O)COC(=O)c2cc(O)c3ccccc3c2O)CCCCC1	0	0	-40*	-3	10
COc1cccc(NC(=O)N(CCCN2CCOCC2)C(C)c2cc3ccccc3o2)c1 (centres undefined)	-70*	-52	0	-1	4
C=CC[C@@H](CC(=O)N[C@@H](CO)Cc1ccccc1)C(=O)N[C@H](COC(=O)[C@@H](CC=C)Cc1ccc(F)cc1)C(C)(C)C	2	2	x	x	x
CC(C)c1nc2ccc(C(=O)NCCCN3CCN(c4cccc(Cl)c4)CC3)cc2o1	x	16	-45*	-5	7
CCc1nc2c(OCC=C(C)C)cccn2c1N(C)C(=O)c1ccccc1F	14	6	x	x	x
C/C(N)=C(/C#N)C(=O)COC(=O)c1ccc(C#N)cc1	-8	1	-44*	-7	4
Cc1ccccc1NC(=O)C(=O)c1cn(C)c2ccccc12	1	-11	28	3	2
Cc1ccc(NC(=O)C2CCN(S(=O)(=O)c3ccc4c(c3)oc(=O)n4C)CC2)cc1	-8	3	-12	-6	4
Cc1ccc(S(=O)(=O)N(C)c2ccc(OCC(=O)OCc3c(C)noc3C)cc2)cc1	u	-2	-47*	-1	24
O=c1cc(-c2ccccc2)[nH]n1-c1nc2ccccc2s1	2	1	-36*	-8	0
CC1CN(C2CCN(C(=O)c3ccccc3)CC2)CC(C)O1 (centres undefined)	u	3	-31*	-1	1
Cc1cc(C)cc(NC(=O)c2cccc3c2C(=O)N(C2CCCCC2)C3)c1	9	2	-1	-4	0
CC(NC(=O)c1cc(-c2cccnc2)nc2ccc(Br)cc12)C1CCCO1 (centres undefined)	-3	-7	-34*	2	0
COc1cc(C=O)ccc1OCc1cn(CC(=O)c2ccc(O)cc2)nn1	34	0	x	x	x
Cn1nc(-c2ccc(C(=O)NCCO)cc2)c2ccccc2c1=O	-19	-8	9	-1	2
C#CCC(Cc1cnc2nc(N)nc(N)c2n1)c1ccc(C(=O)N[C@@H](CCC(=O)O)C(=O)O)cc1 (some centres undefined)	x	7	x	x	x
CN(C(=O)CN1CCN(c2ccccc2F)CC1)C1CCCc2ccccc21 (centres undefined)	-13	-8	10	2	0
Oc1ccccc1CN1CCC(C(O)(c2ccccc2)c2ccccc2)CC1	0	-4	5	-13	7
Cc1ccc(S(=O)(=O)N2CCC(C(=O)NCCc3ccccn3)CC2)cc1	-5	-8	-58*	-7	1
O=C(NC(=S)NNC(=O)c1ccco1)c1ccc(Br)cc1	0	15	5	-3	47*
Cc1cccc(C)c1NC(=O)C(C)n1c(-c2ccc(=O)[nH]c2)nc2ccccc21 (centres undefined)	9	5	x	x	x
Cc1nc(-c2ccc(S(=O)(=O)N3CCCN(CCc4ccccc4)CC3)s2)cs1	-22	-12	-22	-4	31*
O=C(N/N=C/c1ccncc1)c1ccncc1	-8	-10	x	x	x
CCCNC(=O)NC(=O)CN1C(=O)NC(C)(c2ccc3ccccc3c2)C1=O (centres undefined)	3	35*	-7	-5	0
O=[N+]([O-])c1ccccc1S(=O)(=O)Nc1cccc(-c2ccc3nncn3n2)c1	-6	-3	-6	-6	6
CCC(Oc1ccccc1)C(=O)N1CCN(Cc2cc(=O)n3nc(-c4cccc(C)c4)sc3n2)CC1 (centres undefined)	x	0	-9	-2	-1
COc1ccc(OCC(O)CN2CCOCC2)cc1 (centres undefined)	11	1	-6	-11	1

Compound activity: PubChem BioAssay, National Center for Advancing Translational Sciences (NCATS)
